Source: PubChem BioAssay (Tox21)
Where “and” joins values, the source holds several entries; their conditions need not be identical. Identical values can stand only once. Inconclusive results are not listed. Entries that show only a call come without a potency. A structure can be active in one record and inactive in another. Calls of active or inactive are those of the source. The call rests on the fitted dose curve; in most records, active means well fitted cell-killing curve with a large enough effect in the repeat runs; inconclusive means weak or mixed curves, or effect the other way; inactive means no such curve, though single readings can be large or run the other way.
Potency means the concentration at half of the fitted maximal effect.

Assay: qHTS assay for identifying genotoxic compounds that show differential cytotoxicity against isogenic chicken DT40 cell lines with known DNA damage response pathways - Rev3 mutant cell line (AID 743014); further: nearly all actives have a fitted effect of over 55% in size
Settings: chicken DT40 Rev3-/- viability, CellTiter-Glo, 40 h; series mostly up to 68.4 µM
Excerpt: National Center for Advancing Translational Sciences [NCATS]
NIH Chemical Genomics Center [NCGC]
U.S. Environmental Protection Agency [EPA]
National Institutes of Environmental Health Sciences [NIEHS]
National Toxicology Program [NTP]
U.S. Food and Drug Administration [FDA]
DNA repair pathways play a critical role in cellular homeostasis by repairing DNA damage induced by endogenous processes and xenobiotics. Isogenic chicken DT40 cell lines deficient in different DNA repair pathways can be used to identify genotoxic compounds and aid in characterizing the nature of the DNA damage induced. Two DNA repair-deficient cell lines with disrupted genes, Rad54/Ku70 or Rev3, were used to screen the Tox21 10K compound library. Possible genotoxicity was based on the presence of a significant increase in cytotoxicity in one or more of the DNA repair-deficient cell lines compared to that observed in the parental DNA repair-proficient cell line. CellTiter Glo viability assay (Promega, Madison, WI) was used to measure cell viability in these cells after compound treatment. This assay includes the data from the Rev3 mutant cell line.
Tox21 Assay Protocol Summary:
300 DT40 mutant cells in 5 uL/well were dispensed into white, solid-bottom 1536-well plates using a Multidrop Combi (ThermoFisher Scientific, Waltham, MA) dispenser. After the assay plates were incubated at 37 C/5% CO2 for approximately 0.5 hour, 23 nL of compounds dissolved in DMSO, positive controls or DMSO only was transferred into the assay plate by a pintool work station (Kalypsys, San Diego, CA). The assay plates were incubated at 37 C/5% CO2 for 40 hours. After 5 uL per well of CellTiter-Glo reagent was added into each well of the assay plates, the plates were incubated for 30 min at room temperature and the luminescence intensity of the plates was measured using a ViewLux (PerkinElmer, Shelton, CT) plate reader.
With `CC1=CC(=O)NS(=O)(=O)O1` the Potency was “inactive”.
In the case of `CCCCCCCCC/C=C/CC1CC(=O)OC1=O` (stereo not given), the Potency is reported as 48.6 µM (active).
For `CCCCCCCCCCCCCCCO`, the Potency was “inactive”.
With `CCCCCC/C(C=O)=C\c1ccccc1` the Potency was “inactive”.
In the case of `C=CCNC(N)=S`, the Potency is reported as “inactive”.
With `CC(=O)CC(=O)Nc1ccccc1C` the Potency was “inactive”.
With `COc1ccc(Nc2ccccc2)c(C)c1` the Potency was “inactive”.
With `Cc1cc(C)c(C)cc1C` the Potency was “inactive”.
With `CCCCC(CC)CO` (stereo not given) the Potency was “inactive”.
With `C=C(C)C(=O)OCCOCCOCCOC(=O)C(=C)C` the Potency was “inactive”.
For `C=C(C)C(=O)O[C@H]1C[C@@H]2CC[C@@]1(C)C2(C)C`, the Potency was “inactive”.
With `Cc1cccc(O)c1` the Potency was “inactive”.
For `CC1CCC(C(C)C)C(O)C1` (stereo not given), the Potency was “inactive”.
With `O=S1(=O)CC=CC1` the Potency was “inactive”.
For `O=c1[nH]nnc2ccccc12`, the Potency was “inactive”.
For `Cc1occc(=O)c1O`, the Potency was “inactive”.
In the case of `CCCCC(CC)COC(=O)C(C#N)=C(c1ccccc1)c1ccccc1` (stereo not given), the Potency is reported as “inactive”.
For `CCCCCOC(C)=O`, the Potency was “inactive and 68.6 µM (active)”.
With `C#CCN(C)Cc1ccccc1` the Potency was “inactive”.
With `Nc1ccccc1[N+](=O)[O-]` the Potency was “inactive”.
With `COS(C)(=O)=O` the Potency was “inactive”.
For `O=S(=O)(O)c1ccc2ccccc2c1`, the Potency was “inactive and 43.4 µM (active)”.
In the case of `O=C(O)[C@H](O)[C@@H](O)[C@H](O)[C@H](O)CO`, the Potency is reported as “inactive”.
With `CC(=O)c1ccccc1` the Potency was “inactive”.
For `O=C(O)c1cc(O)c(O)c(O)c1`, the Potency was 26.6 µM (active) and 24.6 µM (active).
With `O=C(O)c1cc(C(=O)O)cc(S(=O)(=O)O)c1` the Potency was “inactive”.
In the case of `COc1ccc(NC(C)=O)cc1N`, the Potency is reported as “inactive”.
In the case of `Cc1ccc2oc(=O)ccc2c1`, the Potency is reported as “inactive”.
In the case of `OCCOCCN1CCN(C2=Nc3ccccc3Sc3ccccc32)CC1`, the Potency is reported as 26.6 µM (active) and 9.44 µM (active).
In the case of `Oc1cccc2ccccc12`, the Potency is reported as “inactive”.
In the case of `CC(c1cc2ccccc2s1)N(O)C(N)=O` (stereo not given), the Potency is reported as “inactive”.
In the case of `C#C[C@]1(O)CC[C@H]2[C@@H]3CCC4=CC(=O)CC[C@@H]4[C@H]3CC[C@@]21C`, the Potency is reported as “inactive and 27.3 µM (active)”.
With `C[C@H]1C[C@@H]2[C@H]([C@@H](O)C[C@@]3(C)[C@H]2CC[C@]3(O)C(=O)CO)[C@@]2(C)C=CC(=O)C=C12` the Potency was “inactive”.
With `CCCCCCCCCCCCc1ccccc1` the Potency was “inactive”.
With `O=C=NCCCCCCN=C=O` the Potency was “inactive”.
With `CCCCCCCCCCCCS` the Potency was “inactive”.
With `CCCCCCCC(=O)OC` the Potency was “inactive”.
In the case of `CCCCCCCCCCCCCCO`, the Potency is reported as “inactive”.
In the case of `C=C(C)C(=O)Nc1ccc(Cl)c(Cl)c1`, the Potency is reported as “inactive”.
For `CCCC(C)=O`, the Potency was “inactive”.
